Out of some 2,300 compounds screened, about 330 (14%) showed activity. The list is a sample of the results. Unmarked numbers belong to inactive results.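 Rule for the calls: active = median modified Z-score above 1.96; inactive = 1.96 or below.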
What follows are compounds tested on HepG2 Srxn1-GFP reporter cells (+30 nM CDDO-Me) (assay: Srxn1-GFP intensity median modified Z-score relative to plate median; higher = stronger NRF2 / oxidative stress reporter activation, active = hit call of the paper). Conditions: 10 µM; exposure time: 24h.
In short: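 HepG2 Srxn1-GFP BAC reporter cells (20,000 per well, 96-well plates) were co-exposed to an NRF2 activator at 30 nM and compound at 10 μM (≤0.1% DMSO) for 24 h in three replicate plates. After formaldehyde fixation and Hoechst staining, confocal images were analysed per cell for cytoplasmic GFP, excluding images with under 100 cells. The value is the median over replicates of the per-plate modified Z-score of GFP intensity. Scaling used 1.4826 × median absolute deviation.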

Row | Structure (SMILES) | Srxn1-GFP intensity median modified Z-score
1 | C#CC(C)(O)CC (configuration not stated) [euspeclibcmpd1276] | 1.99 (active)
2 | CCC(C)(C)O [euspeclibcmpd964] | -0.585
3 | CC1C(=O)O[C@@H]2CCN3CC=C(COC(=O)[C@](C)(O)[C@]1(C)O)[C@H]23 (some centres not stated) [euspeclibcmpd1632] | -0.339
4 | N=c1[nH]c(=N)[nH]c(=NC2CC2)[nH]1 [euspeclibcmpd1229] | -0.282
5 | CNC(=O)Oc1ccccc1OC(C)C [euspeclibcmpd1026] | -0.0719
6 | c1ccc2c(c1)oc1ccccc12 | 0.352
7 | c1ccc2c(c1)sc1ccccc12 [euspeclibcmpd88] | 3.54 (active)
8 | C#CC1(O)CCC2C3CC=C4CC(=O)CCC4(C)C3CCC21C (configuration not stated) [euspeclibcmpd545] | -0.576
9 | CN1C2C[C@H](OC(=O)C(CO)c3ccccc3)C[C@@H]1[C@@H](O)C2 (some centres not stated) [euspeclibcmpd1244] | -0.443
10 | CC(C)CC(N(C)C)C1(c2ccc(Cl)cc2)CCC1 (configuration not stated) [euspeclibcmpd2026] | -0.299
11 | O=c1cccc2n1C[C@H]1CNCC2C1 [euspeclibcmpd1159] | 0.6
12 | C[N+]1(C)C2CC(OC(=O)C(CO)c3ccccc3)CC1C1OC12 (configuration not stated) [euspeclibcmpd193] | -0.176
13 | O=C(O)C1CCN1 (configuration not stated) | 1.24
14 | C[N+](C)(C)CCCCCCCCCC[N+](C)(C)C [euspeclibcmpd902] | 4.92 (active)
15 | NCC1(CC(=O)O)CCCCC1 [euspeclibcmpd872] | -0.0794
16 | CN(C(=O)Oc1cccc2cccnc12)c1ccccc1 | 5.69 (active)
17 | COc1cc(OC)c2c(c1)O[C@H](c1ccc(OC)c(OC)c1)[C@@H](O)C2 [euspeclibcmpd1381] | -0.52
18 | COc1cc2c(cc1-c1cc3cc4ccoc4cc3oc1=O)OCO2 [euspeclibcmpd1721] | 0.147
19 | C[C@]12CCC3C(CC[C@H]4CC(=O)CC[C@]34C)C1CCC2=O (some centres not stated) [euspeclibcmpd1450] | -0.253
20 | N#CC(O[C@@H]1O[C@H](CO[C@@H]2O[C@H](CO)[C@@H](O)[C@H](O)[C@H]2O)[C@@H](O)[C@H](O)[C@H]1O)c1ccccc1 (some centres not stated) [euspeclibcmpd1342] | -0.305
21 | O=C(N/N=C/c1ccc([N+](=O)[O-])o1)c1cc([N+](=O)[O-])cc([N+](=O)[O-])c1O [euspeclibcmpd462] | 3.58 (active)
22 | Cc1nccc2c1[nH]c1ccccc12 [euspeclibcmpd1462] | -0.275
23 | COc1ccc2c(c1)[nH]c1c(C)nccc12 [euspeclibcmpd1501] | 1.98 (active)
24 | CNc1ccc(C(=O)CC(O)CCC(C)C2OC(=O)CC(O)CC(=O)CC(O)CC(O)CC(O)CC(O)CC3(O)CC(O)C(C(=O)OC)C(CC(OC4OC(C)C(O)C(N)C4O)C=CC=CC=CC=CC=CC=CC=CC2C)O3)cc1 (configuration not stated) [euspeclibcmpd1836] | 0.559

Row | Structure (SMILES) | Srxn1-GFP intensity median modified Z-score
25 | NC1C[C@H]1c1ccccc1 (some centres not stated) [euspeclibcmpd300] | 1.01
26 | CCOC(=O)CC(SP(=S)(OC)OC)C(=O)OCC (configuration not stated) [euspeclibcmpd992] | 0.167
27 | OC[C@@H]1CCCN2CCCC[C@H]12 [euspeclibcmpd1729] | -0.476
28 | CCN1C[C@@]2(COC)C3[C@@H](OC)[C@H]4[C@@H]1[C@]3(C(OC)C[C@H]2O)C1C[C@@]2(O)[C@H](OC(=O)c3ccccc3)C1[C@]4(OC(C)=O)[C@@H](O)[C@@H]2OC (some centres not stated) [euspeclibcmpd686] | 0.0544
29 | COP(=O)(OC)OC=C(Cl)Cl [euspeclibcmpd1300] | 1.08
30 | CN(C)C(=S)SSC(=S)N(C)C [euspeclibcmpd571] | 1.95
31 | N#CC(=Cc1cccc(O)c1)C(=O)O [euspeclibcmpd2014] | 0.195
32 | Oc1cc(Cl)ccc1Oc1ccc(Cl)cc1Cl [euspeclibcmpd800] | 3.85 (active)
33 | Oc1ccc(Cl)cc1 [euspeclibcmpd227] | -0.0545
34 | CC(Oc1ccc(Cl)cc1Cl)C(=O)O (configuration not stated) [euspeclibcmpd2066] | 0.00229
35 | CCOc1cc(C=O)ccc1O [euspeclibcmpd2137] | 0.0734
36 | CNc1ccccc1C(=O)O [euspeclibcmpd1568] | -0.451
37 | CCC(C)C(=O)O[C@@H]1C[C@@]2(C)[C@H](c3ccoc3)OC(=O)CC23OC2(C)O[C@]14[C@]1(C)[C@@H](CC(=O)OC)C5(C)CC1(O)[C@](O)(C5OC(=O)C1(C)OC1C)[C@@H](OC(C)=O)[C@]34O2 (some centres not stated) [euspeclibcmpd1590] | 1.25
38 | N=C(N)NOCCC(N)C(=O)O (configuration not stated) [euspeclibcmpd2161] | -0.447
39 | C#C[C@]1(O)CC[C@H]2[C@@H]3CC=C4CC(=O)CCC4C3CC[C@@]21CC (some centres not stated) [euspeclibcmpd2176] | 0.145
40 | NCCCc1c[nH]c2ccccc12 | 1.08
41 | CC1=C2C3OC(=O)C(C)[C@@H]3CC[C@@]2(C)C=CC1=O (some centres not stated) [euspeclibcmpd1347] | 0.307
42 | CC=C(C)C(=O)O[C@H]1C[C@@H](OC(C)=O)[C@@]2(C(=O)OC)CO[C@@H]3C2[C@]12CO[C@](O)(C(=O)OC)[C@H]2[C@](C)([C@]12O[C@@]1(C)[C@H]1C[C@@H]2OC2OC=C[C@@]21O)[C@@H]3O (some centres not stated) [euspeclibcmpd1486] | 2.24 (active)
43 | C#C[C@]1(O)CCC2C3CC=C4CC(=O)CCC4C3CC[C@@]21CC (some centres not stated) [euspeclibcmpd2251] | -0.375
44 | O=c1n(Cl)c(=O)n(Cl)c(=O)n1Cl [euspeclibcmpd935] | -0.815
45 | c1ccc(/N=N\c2ccccc2)cc1 [euspeclibcmpd1762] | 0.733
46 | C[C@]12CCC(=O)CC1=CCC1C2CC[C@@]2(C)C1CC[C@@H]2O (some centres not stated) [euspeclibcmpd2134] | -0.455
47 | C[C@]12CCC3c4ccc(OC(=O)N(CCCl)CCCl)cc4CCC3C1CC[C@@H]2O (some centres not stated) [euspeclibcmpd984] | 2.13 (active)

From the supplement of paper PMC10498489
